Experimental data: PubChem BioAssay (EPA / NIEHS)
Activity calls are given as the source filed them. The calls were made as follows: active = hit-call score of the fitted dose curve at least 0.9, where 1 is the maximum; inactive = score below 0.9.

Test: APR_HepG2_CellCycleArrest_1hr: Apredica 1-hour HepG2 Assay for Cell Cycle Arrest (AID 2282666)
Settings: high-content imaging, actives raise or lower the signal
Experimental: APR_HepG2_1hr is a cell-based, multiplexed-readout assay that uses HepG2, a human liver cell line, with measurements taken at 1 hour after chemical dosing in a 384-well plate.APR_HepG2_CellCycleArrest_1hr is one of 10 assay component(s) measured or calculated from the APR_HepG2_1hr assay. It is designed to make measurements of cell phenotype, a form of morphology reporter, as detected with fluorescence intensity signals by HCS Fluorescent Imaging technology.Data from the assay component APR_HepG2_CellCycleArrest_1hr was analyzed into 1 assay endpoint. This assay endpoint, APR_HepG2_CellCycleArrest_1hr, was analyzed with bidirectional fitting relative to DMSO as the negative control and baseline of activity. Using a type of morphology reporter, measures of all nuclear dna for gain or loss-of-signal activity can be used to understand the signaling at the pathway-level as they relate to the gene . Furthermore, this assay endpoint can be referred to as a primary readout, because this assay has produced multiple assay endpoints where this one serves a signaling function. To generalize the intended target to other relatable targets, this assay endpoint is annotated to the cell cycle intended target family, where the subfamily is arrest.
Cells were treated with dimethyl sulfoxide (DMSO) as a solvent control at a final concentration of 0.5% v/v or with compounds in DMSO with a resulting final DMSO concentration of 0.5% v/v. Compound treatment was done at concentrations of 0.39, 0.78, 1.56, 3.12, 6.24, 12.5, 25, 50, 100, and 200 uM in duplicate on each plate. Cells were treated with compounds for 1, 24, or 72 hr. Carbonyl […] m-chloro-phenylhydrazone (CCCP) and taxol were used as positive controls for mitochondrial function and cytoskeletal stability, respectively; DMSO served as the negative control for this experiment. Cells were fixed by the direct addition of 50 uL formaldehyde in Hank's Balanced Salt Solution (HBSS) to a final concentration of 3.7%. After incubation in the fixation medium for 30 min at room temperature (293-298 K), cells were rinsed twice with HBSS and treated with cell permeabilization buffer (16 uL of 0.5% Triton X-100) for 10 min at room temperature (293-298 K) before labeling. For mitochondrial membrane potential and mitochondrial measurements, pre-fixed cells were incubated with 50 uL of MitoTracker Red CMXRos (Invitrogen) at a concentration of 250 nM for 30 min before fixation. In the remaining cases, post-fixed cells were labeled by incubation with a multiplexed mixture of primary antibodies in HBSS for 60 min at room temperature (293-298 K) to detect immunoreactivity of c-Jun (1:500), phospho-histone H3 (1:100), phospho-histone H2A.x (1:200), p53 (1:400), alpha-tubulin (1:200) and Hoechst 33342 (2 ug/mL). Cells were labeled for multiplexed imaging on two separate plates: a) Hoechst 33342, MitoTracker Red, phospho-histone H3, and alpha-tubulin, and b) Hoechst 33342, phospho-histone H2A.x, and c-Jun. A final rinse with HBSS (50 uL) was performed before analysis. The primary and secondary antibodies for the proteins were phospho-histone H3 (rabbit anti-phospho-histone H3 and FITC-donkey anti-rabbit IgG), phospho-histone H2A.x (mouse anti-phospho-histone H2A.x and FITC-donkey anti-mouse IgG), c-Jun (rabbit anti-phospho-c-Jun and Cy3-donkey anti-rabbit IgG), p53 (sheep anti-p53 and Cy5-donkey anti-sheep IgG), alpha-tubulin (mouse anti-alpha-tubulin and Cy5-donkey anti-mouse IgG). These antibodies are available as the CellCiphr HepG2 assay kit (Millipore).Digital images of each well were captured using a Cellomics ArrayScan VTI (Thermo Scientific Cellomics) (0.8 NA objective, 0.63x optical coupler, and XF-93 filter set) at 20x magnification. The images were acquired using the autofocus feature of the ArrayScan instrument, which entails the following steps. First, the camera focuses on channel 1 (Hoechst 33342), where nuclei are identified. Second, a Z offset of 1 um is used for capturing mitochondria (MitoTracker Red). […]

SMILES	outcome	AC50
Cc1nc(N(C)C)nc(OC(=O)N(C)C)c1C	inactive	–
COc1cc(OC)nc(NC(=O)NS(=O)(=O)c2ncccc2OCC(F)(F)F)n1	inactive	–
O=C1C2CC=CCC2C(=O)N1SC(Cl)(Cl)Cl (stereo not given)	inactive	–
COP(=S)(OC)Oc1ccc([N+](=O)[O-])c(C)c1	inactive	–
COC(=O)N(C(=O)N1CO[C@@]2(C(=O)OC)Cc3cc(Cl)ccc3C2=N1)c1ccc(OC(F)(F)F)cc1	inactive	–
CC(C)=CC1C(C(=O)OCc2coc(Cc3ccccc3)c2)C1(C)C (stereo not given)	inactive	–
CCOc1nc(F)cc2nc(S(=O)(=O)Nc3c(Cl)cccc3Cl)nn12	inactive	–
CCOC(=O)C(C)OC(=O)c1cc(Oc2ccc(C(F)(F)F)cc2Cl)ccc1[N+](=O)[O-] (stereo not given)	inactive	–
CC1(C)C(C(=O)OC(C#N)c2cccc(Oc3ccccc3)c2)C1(C)C (stereo not given)	inactive	–
O=P(O)(O)CCCl	–	71.3 nM (active)
COc1ccc(-c2ccccc2)cc1NNC(=O)OC(C)C	inactive	–
CCOP(=O)(OCC)Oc1nc(Cl)c(Cl)cc1Cl	inactive	–
O=C(O)c1c(Cl)ccc2cc(Cl)cnc12	inactive	–
CC(C)Nc1nc(Cl)nc(NC(C)C)n1	inactive	–
C=CCOC(=O)C(C)(C)OC(=O)c1cc(-n2c(=O)cc(C(F)(F)F)n(C)c2=O)ccc1Cl	inactive	–
Cc1cc(C)nc(Nc2ccccc2)n1	inactive	–
CC(C)NC(=O)N1CC(=O)N(c2cc(Cl)cc(Cl)c2)C1=O	inactive	–
C=C(C)CN(CC)c1c([N+](=O)[O-])cc(C(F)(F)F)cc1[N+](=O)[O-]	inactive	–
CNC(=O)Oc1cccc2ccccc12	inactive	–
COCC(=O)N(c1c(C)cccc1C)C(C)C(=O)OC (stereo not given)	inactive	–

SMILES	outcome	AC50
Cc1cnc(C2=NC(C)(C(C)C)C(=O)N2)c(C(=O)O)c1 (stereo not given)	inactive	–
CCSC(=O)N1CCCCCC1	inactive	–
CC(C)N1C(=O)N(c2ccccc2)CSC1=NC(C)(C)C	inactive	–
CS(=O)(=O)c1ccc(C(=O)C2C(=O)CCCC2=O)c([N+](=O)[O-])c1	inactive	–
Clc1nc(Cl)nc(Nc2ccccc2Cl)n1	inactive	–
COP(=O)(OC)O/C(C)=C/C(=O)N(C)C	inactive	–
Cc1ccc(N=CN(C)C=Nc2ccc(C)cc2C)c(C)c1	inactive	–
Cn1c(-c2ccccc2)cc(-c2ccccc2)[n+]1C	inactive	–
CCNP(=S)(OC)O/C(C)=C/C(=O)OC(C)C (stereo not given)	inactive	–
Nc1c(Cl)c(Cl)nc(C(=O)O)c1Cl	inactive	–
CCCCOCN(C(=O)CCl)c1c(CC)cccc1CC	inactive	–
CC1(C)CCC(=Cc2ccc(Cl)cc2)C1(O)Cn1cncn1 (stereo not given)	inactive	–
Nc1cnn(-c2ccccc2)c(=O)c1Cl	inactive	–
CN=C=S	inactive	–
COC(=O)NC(=S)Nc1ccccc1NC(=S)NC(=O)OC	inactive	–
COCc1cnc(C2=NC(C)(C(C)C)C(=O)N2)c(C(=O)O)c1 (stereo not given)	inactive	–
CC1(C)C(C=C(Cl)Cl)C1C(=O)OC(C#N)c1cccc(Oc2ccccc2)c1 (stereo not given)	inactive	–
COC(=O)c1c(C(F)F)nc(C(F)(F)F)c(C2=NCCS2)c1CC(C)C	inactive	–
O=C(Nc1ccccc1-c1ccc(Cl)cc1)c1cccnc1Cl	inactive	–
COP(=S)(OC)SCn1nnc2ccccc2c1=O	inactive	–
